Test results published in PubChem BioAssay (NCATS).
Records with an inconclusive call do not appear. Activity calls are given as the source filed them. The call rests on the fitted dose curve; in most records, active means well fitted curve in the direction sought with a large enough effect; inconclusive means small, poorly fitted or top-dose-only effect, or another doubt; inactive means no such curve, though single readings can be large; an effect the other way counts as inactive or inconclusive.

Legend:
[1] = target: Furin (Homo sapiens) (UniProt P09958); assay: Furin counterscreen qHTS for Zika virus inhibitors (AID 1347149); conditions: furin enzymatic counterscreen, fluorogenic substrate; series mostly up to 114 µM; further: nearly all actives have a fitted effect of over 70% in size; further: potency means the concentration at half of the fitted maximal effect
Chain of Furin (Homo sapiens) (P09958 whole entry, looked up): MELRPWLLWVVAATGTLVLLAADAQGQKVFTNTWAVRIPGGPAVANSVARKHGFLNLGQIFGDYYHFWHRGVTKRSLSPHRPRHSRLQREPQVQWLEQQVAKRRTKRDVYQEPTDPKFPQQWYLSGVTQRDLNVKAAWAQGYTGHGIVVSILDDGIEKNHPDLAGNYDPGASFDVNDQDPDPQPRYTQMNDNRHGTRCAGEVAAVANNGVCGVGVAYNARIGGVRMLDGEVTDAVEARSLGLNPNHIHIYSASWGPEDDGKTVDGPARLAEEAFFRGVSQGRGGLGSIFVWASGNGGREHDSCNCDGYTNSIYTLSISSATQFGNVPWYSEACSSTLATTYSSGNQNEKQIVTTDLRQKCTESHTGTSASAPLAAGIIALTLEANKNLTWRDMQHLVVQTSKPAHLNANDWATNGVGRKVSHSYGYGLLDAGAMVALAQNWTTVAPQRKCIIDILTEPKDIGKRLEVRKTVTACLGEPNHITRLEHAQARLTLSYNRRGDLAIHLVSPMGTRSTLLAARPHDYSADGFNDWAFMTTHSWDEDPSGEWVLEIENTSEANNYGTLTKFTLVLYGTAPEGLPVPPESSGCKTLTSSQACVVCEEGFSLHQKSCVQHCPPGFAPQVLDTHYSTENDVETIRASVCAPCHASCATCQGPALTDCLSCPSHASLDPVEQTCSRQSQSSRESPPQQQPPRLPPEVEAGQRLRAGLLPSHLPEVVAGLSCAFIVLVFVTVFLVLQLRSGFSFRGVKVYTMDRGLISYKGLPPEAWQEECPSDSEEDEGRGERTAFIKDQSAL
Summary of the method: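 Counterscreen measures cleavage of 2 microM BOC-RVRR-AMC, below its ~15 microM Km, by 5 nM full-length human furin at pH 7.0 after a 15-min compound preincubation. Inhibition derives from the 15-min fluorescence increase at 37C.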

[2] = test system: Zika virus NS2B-NS3 protease (linked construct); assay: Confirmatory screen NINDS AMC qHTS for Zika virus inhibitors (AID 1347152); conditions: Purified linked NS2B-NS3, AMC substrate fluorescence; series mostly up to 36.9 µM; further: potency means the concentration at half of the fitted maximal effect; nearly all actives have a fitted effect of over 70% in size
Summary of the method: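 IC50s from 4-parameter Hill fits of percent inhibition, based on AMC fluorescence gain (340/450 nm) over 15 min with 10 microM Bz-Nle-KRR-AMC. Enzyme: 1 nM linked NS2B-NS3 in Tris-HCl pH 8.0; 15-min compound preincubation.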

[3] = test system: Zika virus NS2B-NS3 protease (unlinked complex); assay: Confirmatory screen GU AMC qHTS for Zika virus inhibitors (AID 1347153); conditions: Recombinant NS2B-NS3 protease, AMC substrate fluorescence;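 further: enzyme at 25 nM with substrate at 10 µM below its Km of 18.3 µM; potency means the concentration at half of the fitted maximal effect; nearly all actives have a fitted effect of over 70% in size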
Summary of the method: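 Compounds were preincubated 15 min at room temperature with 25 nM noncovalent NS2B-NS3 protease at pH 8.0; AMC substrate added at 10 microM and 15-min fluorescence gain (340/450 nm) converted to percent inhibition, fitted 4-parameter.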

[4] = Confirmatory screen GU Rhodamine qHTS for Zika virus inhibitors qHTS (AID 1347157); conditions: purified enzyme assay, Rhodamine110 substrate fluorescence, 15 min; series mostly up to 114 µM; further: potency means the concentration at half of the fitted maximal effect; nearly all actives have a fitted effect of over 70% in size
Summary of the method: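 Enzyme 25 nM in Tris-HCl pH 8.0 + 0.01% Tween 20; compounds up to 114 microM, 15 min RT dark; + Rhod110 substrate 1.5 microM; read t0 and 15 min; delta fluorescence → % inhibition → 4-parameter Hill fit.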

[5] = test system: Zika virus NS2B-NS3 protease (unlinked complex); assay: Primary screen GU Rhodamine qHTS for Zika virus inhibitors: Unlinked NS2B-NS3 protease assay (AID 1347159); conditions: Recombinant ZIKV NS2B-NS3 protease, Rhodamine110 substrate fluorescence; series mostly up to 107 µM; further: potency means the concentration at half of the fitted maximal effect; nearly all actives have a fitted effect of over 60% in size
Summary of the method: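 Percent inhibition came from the 15-min rise in Rhodamine110 fluorescence (1.5 microM substrate, ~15% conversion), normalized to no-inhibitor and no-enzyme wells and Hill-fitted. Unlinked protease, 25 nM, pH 8.0 Tris buffer; compounds up to 114 microM, 15-min preincubation.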

[6] = test system: Zika virus NS2B-NS3 protease (linked construct); assay: Primary screen NINDS Rhodamine qHTS for Zika virus inhibitors (AID 1347160); conditions: purified NS2B-NS3 protease, Rhodamine110 substrate fluorescence; series mostly up to 57.1 µM; further: nearly all actives have a fitted effect of over 55% in size; further: potency means the concentration at half of the fitted maximal effect
Summary of the method: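 Rhodamine110-peptide cleavage (1.5 µM substrate) by 25 nM linked NS2B-NS3 enzyme at pH 8.0 (Tris, Tween 20), after 15 min RT preincubation with compounds; 15-min fluorescence change normalized to controls and Hill-fitted.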

[7] = Confirmatory screen NINDS Rhodamine qHTS for Zika virus inhibitors (AID 1347161); conditions: purified enzyme assay, Rhodamine110 substrate fluorescence, 15 min; series mostly up to 114 µM; further: potency means the concentration at half of the fitted maximal effect; nearly all actives have a fitted effect of over 60% in size
Summary of the method: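 Purified linked NS2B-NS3 protease (NS2B hydrophilic domain joined to NS3 protease by flexible linker), 25 nM in 10 mM Tris-HCl pH 8.0, 0.01% Tween 20. Compounds titrated, 15 min preincubation at room temperature; 1.5 microM Rhodamine110 substrate, FITC fluorescence change over 15 min.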

[8] = test system: Zika virus NS2B-NS3 protease (linked); assay: 384 well plate NINDS AMC confirmatory qHTS for Zika virus inhibitors (AID 1347163); conditions: Recombinant NS2B-NS3 protease, Ac-VKTGKR-AMC fluorescence; series mostly up to 100 µM; further: nearly all actives have a fitted effect of over 50% in size; further: potency means the concentration at half of the fitted maximal effect
Summary of the method: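 Enzyme (5, 30 or 60 nM final) first met test compounds for ~15 min. The AMC-tagged peptide Ac-VKTGKR-AMC followed at 30 microM. Fluorescence was then recorded at 25 min and scaled against no-enzyme and no-inhibitor wells.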

[9] = test system: Zika virus NS2B-NS3 protease (linked construct); assay: 384 well plate NINDS Rhodamine confirmatory qHTS for Zika virus inhibitors (AID 1347164); conditions: rhodamine-110 peptide substrate fluorescence; series mostly up to 100 µM;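 further: fluorescence from protease cleavage of Ac-LKRR-rhodamine 110 substrate; nearly all actives have a fitted effect of over 65% in size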; further: potency means the concentration at half of the fitted maximal effect
Summary of the method: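 Fluorescence at 485/538 nm was measured 25 minutes after adding 10 microM Ac-LKRR-Rd substrate, in the dark at room temperature. The protease (5, 30 or 60 nM final) had been preincubated ~15 minutes with compound; aprotinin as control.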

[10] = Vero cells viability qHTS for Zika virus inhibitors (AID 1347167); conditions: cytotoxicity counter-screen (Zika); series mostly up to 45.9 µM
Summary of the method: (§1)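 To flag cytotoxic protease inhibitors, viability is measured by ATP-dependent luminescence (CellTiter Glo) after cells attached overnight receive compound for 24 to 48 hours in DMEM with 4% FBS.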

[11] = HepG2 cells viability qHTS for Zika virus inhibitors (AID 1347168); conditions: Zika counter-screen; series mostly up to 45.9 µM
Summary of the method: as §1

[12] = ZIKV-mCherry secondary qHTS for Zika virus inhibitors (AID 1347158); conditions: Vero cells, ZIKV-mCherry infection imaging, 48-72 h; series mostly up to 49.2 µM; further: top concentration of the series differs between compounds
Summary of the method: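 Read-out is percent infection: mCherry-positive Vero cells (nuclear-proximal intensity >450 RFU, 3 SD above negative controls) counted by high-content imaging of Hoechst-stained, PFA-fixed wells after 48-72 h with ZIKV-mCherry at MOI 1 and compound.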

Measured: Potency

O=C(O)c1cc(N(Cc2ccc(C3CCCCC3)cc2)C(=O)c2ccc(Oc3ccccc3)cc2)ccc1O
active: [1] 15.6 µM | [2] 12.4 µM | [3] 9.87 µM | [4] 1.75 µM | [5] 1.26 µM | [6] 2.82 µM | [7] 1.97 µM | [8] 1.41 µM
inactive: [9] | [10] | [11]

COc1cc(C(=O)O)ccc1NC(=O)C1NC(CC(C)(C)C)C(C#N)(c2ccc(Cl)cc2F)C1c1cccc(Cl)c1F (configuration not stated)
active: [4] 4.41 µM | [5] 2.51 µM | [7] 4.94 µM
inactive: [6]

O=C(Nc1ccc(/C=C/c2ccc(NC(=O)c3cc(S(=O)(=O)O)c4cccnc4c3O)cc2S(=O)(=O)O)c(S(=O)(=O)O)c1)c1cc(S(=O)(=O)O)c2cccnc2c1O
inactive: [12]
active: [1] 46.9 µM | [4] 2.82 µM | [7] 2.51 µM | [8] 44.7 µM | [9] 15.8 µM

O=C(Nc1ccc(-c2ccc(Cl)c(Cl)c2)cc1)C1=C(O)c2ccccc2S(=O)(=O)N1
active: [2] 49.4 µM | [3] 44.1 µM | [4] 2.48 µM | [5] 2.82 µM | [6] 3.98 µM | [7] 2.48 µM | [9] 44.7 µM
inactive: [1] | [8] | [10] | [11]

COc1ccc(-c2ccccc2)cc1NS(=O)(=O)c1cc(Cl)cc(Cl)c1O
inactive: [10] | [11]
active: [1] 30.4 µM | [2] 7.64 µM | [4] 1.21 µM | [5] 1.41 µM | [6] 1.58 µM | [7] 1.71 µM | [8] 4.47 µM | [9] 4.47 µM
